D1 antag: antagonists of human D1 dopamine receptor | P21728 | AID 504652 | activity change, negative = inhibition, % at 10 µM | 360,000 tested, 3.2% active | HEK293 TREx D1 cells, calcium flux, dopamine EC80; active compounds read low; in the data active means activity change below about -30%
Target sequence (P21728 whole entry, looked up): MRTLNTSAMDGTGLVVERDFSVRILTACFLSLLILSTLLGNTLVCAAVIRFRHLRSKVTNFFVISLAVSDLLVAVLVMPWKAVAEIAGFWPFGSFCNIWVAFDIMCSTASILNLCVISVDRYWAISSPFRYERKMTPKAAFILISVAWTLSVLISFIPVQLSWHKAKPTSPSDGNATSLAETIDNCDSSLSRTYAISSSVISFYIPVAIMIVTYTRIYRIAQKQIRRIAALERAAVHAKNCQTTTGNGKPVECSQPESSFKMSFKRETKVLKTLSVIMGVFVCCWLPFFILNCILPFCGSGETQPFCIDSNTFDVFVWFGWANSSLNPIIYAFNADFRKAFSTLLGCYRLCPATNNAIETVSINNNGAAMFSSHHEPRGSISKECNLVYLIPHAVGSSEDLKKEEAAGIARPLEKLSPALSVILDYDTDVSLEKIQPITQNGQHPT
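Allosteric or orthosteric antagonism assessed as attenuation of the calcium response to EC80 dopamine, added 180 s after compound, in induced HEK293 Trex D1 cells loaded with no-wash calcium dye.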
D3 antag: D3 dopamine receptor (human) antagonism. D3R cells, DiscoveRx beta-arrestin luminescence, antagonist mode; active compounds read low. max response, negative = inhibition, %. 360,000 tested, 2.5% active. AID 652054; in the data active means max response below about -50%; inconclusive means no clear call, values can overlap the other calls
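Cells plated overnight at 1500 cells/well, then exposed to library compounds with dopamine controls for 90 minutes at 37 degrees C. DiscoveRx reagent added for 30–60 minutes at room temperature; luminescence read, quantitative HTS format.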
DRD3 agonist: agonists of human D3 dopamine receptor; D3R DiscoveRx beta-arrestin cells, luminescence, 90 min; 410,000 tested, 0.58% active; max activation, %; P35462; in the data active means max activation above about 30%
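Agonist-mode cell screen: cells plated at 1500/well and incubated overnight at 37 °C, then exposed to library compounds for 90 min at 37 °C. Detection reagent was added for 30–60 min at room temperature, and luminescence was read.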
D1 ag: human D1 receptor agonism | AID 504660 | 360,000 tested, 1% active | P21728 | HEK293 T-REx D1 cells, calcium flux, agonist mode | activation, % at 2 µM; in the data active means activation above about 30%
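Tetracycline-induced HEK293 TREx D1 cells, force-coupled to calcium signalling, were dye-loaded with a no-wash calcium kit. Compound was pin-added after a 10 s baseline. Fluorescence was read kinetically at 1 cycle/s for 180 s, with calcium rises flagged as agonism.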
D1 potentiator: human D1 dopamine receptor positive modulation. P21728. HEK293 TREx D1 cells, calcium flux, dopamine EC20 potentiation. potentiation, % at 10 µM. 360,000 tested, 0.036% active. AID 504651; in the data active means potentiation above about 30%
Of the large screens only hits and unclear results are named; the others gave an inactive call; ! = a repeat was not active. Sampled rows, rich in hits. Any-hit rate of the full collection: about 6%.

CC[C@@H](C)[C@@H]1CN([C@@H](C)CN2CCC[C@H]2CN2C(N)=NC[C@@H]2Cc2ccccc2)C(=N)N1CCc1ccc(Cl)c(Cl)c1	D3 antag -66.2 (no result: D1 antag, D1 ag, D1 potentiator)
Cc1cccc(N2CCN(C(=O)C3CCCN(S(=O)(=O)c4cccc5nsnc45)C3)CC2)c1C (centres undefined)	none (no result: D3 antag)
CC(=O)N1CCC(O)(c2cccc(C(F)(F)F)c2)CC1	none
COc1ccc(-n2cc(C(=O)NC(C)c3ccccc3)c3ccccc3c2=O)cc1 (centres undefined)	none (no result: D3 antag)
CCOc1ccc(C(=O)Nc2ccc3nc(SCC(=O)N4CCOCC4)sc3c2)cc1	none (no result: D3 antag)
Cc1cc(C)nc(NN2C(=O)/C(=C/c3ccc(O)cc3)SC2=S)n1	D1 ag 43
CCOC(=O)C(=C1Nc2ccccc2N1)n1c(-c2ccco2)nc2ccccc21	D3 antag -54.2 (no result: D1 antag, D1 ag, D1 potentiator)
Cc1ccc(Cl)cc1N1CCN(C(=O)c2cnn(-c3ccc(Cl)cc3)c2C2CCNCC2)CC1	D1 ag 38 (no result: D3 antag)
CCc1cccc(C)c1NC(=O)c1ccc(CN2CCc3ccccc3C2)cc1	D3 antag -72.3
COc1ccc2c(c1)cc1c(=O)n(CC(=O)NCc3ccco3)nc(C)n12	none (no result: D3 antag)
CSc1nc(SCC(=O)NCc2ccco2)c2c3c(sc2n1)CN(C)CC3	none (no result: D1 antag, D1 ag, D1 potentiator)
CCN1CCC(N(Cc2cccc(OC)c2)C(=O)Nc2cccc(C)c2C)CC1	none (no result: D3 antag)
Cc1ccc2oc(=O)n(CCNC(=O)Nc3ccc(C)c(F)c3)c2c1	none (no result: D3 antag)
Cn1c(=O)[nH]c(=O)c2c1nc(N1CCCCCC1)n2CCSc1nc2ccccc2o1	none
COc1cc(NC(=O)c2cc(C)nc3ccccc23)cc(OC)c1	none
O=C(Nc1ccccc1C(F)(F)F)NC1CCCCC1	none
CCCCCOC(=O)C1=C(C)NC(=O)NC1c1ccc(N(C)C)cc1 (centres undefined)	none
CN(Cc1ccccc1)C(=O)c1ccc(CSc2nc3cccnc3n2Cc2ccccc2F)cc1	none (no result: D3 antag)
Cc1ccc(CNc2cc(C)nc3nc(-c4cccc(C)c4)nn23)cc1	none (no result: D3 antag)
CSc1ccc(C2c3c(oc4ccc(F)cc4c3=O)C(=O)N2c2ccc(C)cn2)cc1 (centres undefined)	none (no result: D3 antag)
COc1ccccc1C(C)NS(=O)(=O)c1cccs1 (centres undefined)	none (no result: D3 antag, DRD3 agonist)
O=C(CCCCn1c(=O)c2ccccc2n(CC(=O)Nc2cccc(F)c2)c1=O)NCc1ccccc1Cl	D1 ag 33 (no result: D3 antag)
CC(C)Cn1c(=O)c2sccc2n2c(CCCC(=O)NCCc3ccc(Cl)cc3)nnc12	none (no result: D3 antag)
COc1ccc(N(C)S(=O)(=O)c2cccc(C(=O)NCC(c3ccco3)N3CCCC3)c2)cc1 (centres undefined)	D3 antag -57
COc1ccc(C)cc1NC(=O)C(CCSC)NS(=O)(=O)c1ccc2c(c1)oc(=O)n2C (centres undefined)	none (no result: D3 antag)
COc1ccc(N2CCN(c3ccc(N4C(=O)COCC4=O)cc3[N+](=O)[O-])CC2)cc1	D1 antag -31
CC(=O)Nc1ccc(NC(=O)c2ccc(CN3CCc4ccccc4C3)cc2)cc1	D3 antag -54.6
CCc1ccc(S(=O)(=O)Nc2ccc(Cl)cn2)cc1	D1 antag -91.8
CC(C)Cn1c(=O)c2sccc2n2c(CCCC(=O)N3CCN(c4ccc(F)cc4)CC3)nnc12	none (no result: D3 antag)
OCCN1CCN(CCSc2ccccc2)CC1	D3 antag -60.6
Cc1ccc(-c2csc3ncnc(Sc4nnc(CN5CCCCCC5=O)o4)c23)cc1	D3 antag -69
CCOCCCn1c(SCC(=O)Nc2cccc(OC)c2)nc2ccccc2c1=O	D1 antag -46!
CCCCn1c(SCC(=O)c2ccccc2)nc2ccsc2c1=O	DRD3 agonist 59
CN(C)CCCN(C(=O)c1ccc2c(c1)OCCO2)c1nc2ccc(Cl)cc2s1	D1 ag 33 (no result: D3 antag, DRD3 agonist)
COc1cccc(-c2cc(C(=O)Nc3ccn(Cc4ccc(C)cc4)n3)no2)c1	DRD3 agonist 34.6!
CCc1oc(C(=O)O)cc1COC	none
COc1ccc([N+](=O)[O-])cc1NCc1cccnc1	none
CCOC(=O)c1cc(S(=O)(=O)N2CCN(c3cc(Cl)ccc3C)CC2)[nH]n1	none (no result: D3 antag)
CC1=NC(=O)C(N=Nc2ccccc2C(=O)O)N1c1ccccc1 (centres undefined)	DRD3 agonist 32
O=C(O)c1ccc2c(c1)C(=O)N([C@H](Cc1ccc(O)cc1)C(=O)O)C2=O	none (no result: D3 antag, DRD3 agonist)
Cc1nc2ccccc2c(N)c1C(=O)/C=C/c1ccccc1	D1 antag -32
Cc1ccccc1OCC(O)CN1CCN(c2ccc(Cl)cc2)CC1 (centres undefined)	D3 antag inconclusive
CCCCC(=NCCc1c(C)[nH]c2ccc(OC)cc12)C1=C(O)CC(c2ccccc2)CC1=O (centres undefined)	D1 antag -34
COc1cccc(OCCNCc2ccccc2)c1	D3 antag -79, D1 potentiator 34
CC(=O)c1cccc(NC(=O)Nc2cccs2)c1	D3 antag -51
NC(=O)c1ccc(NC(=O)CN2CCN(S(=O)(=O)c3ccc4ccccc4c3)CC2)cc1	none (no result: D1 potentiator)
O=C(NCCS(=O)(=O)N1CCN(c2ccccc2F)CC1)C(c1ccccc1)c1ccccc1	none (no result: D3 antag)
O=C(Nc1ccc(F)cc1F)Nc1csc2ccccc12	D1 antag -33.4
COc1ccccc1CN1CCc2c([nH]c3ccccc23)C1	D3 antag -90
Cc1cc(CNC(=O)Cc2ccccc2)c2ccccc2n1	none
COCCCn1c(CCC(=O)O)ccc1-c1cccs1	D3 antag -55
O=C(CSc1cc(Cl)ccc1Cl)NC1CCCc2ccccc21 (centres undefined)	none
COc1ccc(NC(=O)c2nc(S(C)(=O)=O)ncc2N(Cc2ccc(C)cc2)Cc2ccco2)cc1Cl	none (no result: D3 antag)
Cc1ccc(C)c(N2CCN(C(=O)Cn3c(=O)oc4cc(S(=O)(=O)N5CCCC5)ccc43)CC2)c1	none
COc1cc(C2C(=O)N(C3CCCCC3)CC(=O)N2CCC2=CCCCC2)ccc1OC(C)C (centres undefined)	none (no result: D3 antag)
COc1ccccc1NC(=O)C1=C(C)Nc2c(C(=O)Nc3ccc(C)cc3)cnn2C1c1cccc(OC)c1OC (centres undefined)	none (no result: D3 antag)
COc1ccc(Cl)cc1NC(=O)C(=O)NCc1ccncc1	D1 antag -37.6
CCN(CC)CCN(C(=O)c1ccc2c(c1)OCCO2)c1nc2c(Cl)cccc2s1	D3 antag -63
Cc1ccc(NC(=O)C2CCCN(S(=O)(=O)c3c(C)n[nH]c3C)C2)cc1C (centres undefined)	none (no result: D3 antag)
CC(C)Oc1ccc(C(CCNCc2ccc(O)cc2)c2ccccc2)cc1 (centres undefined)	D1 ag 39
Cc1ccc(S(=O)(=O)N2CCOCC2)cc1C(=O)Nc1ccc(C(N)=O)cc1	D1 antag -32
Cc1cc(C)cc(NC(=O)C(NCCN2CCOCC2)c2ccccc2)c1 (centres undefined)	D1 antag -54, D3 antag inconclusive
OC1CCC(NC(=S)Nc2ccc(SC(F)F)cc2)CC1 (centres undefined)	D3 antag inconclusive
COc1ccc(NC(=O)c2c(C)oc3ccc(O)c(CN4CCN(C)CC4)c23)cc1Cl	none (no result: D3 antag)
CCOc1ccccc1C(=O)Nc1cc2c(cc1N1CCOCC1)n(C)c(=O)n2C	none (no result: D3 antag)
